# RORgamma inh: ROR gamma (mouse) transcription inhibition; Potency, µM (doses to about 53.6 µM), actives largely listed as inhibitors; P51450; AID 2551; 5.4% of 310,000 active; Drosophila S2 Gal4-RORgamma UAS-luciferase reporter, 20 h; further: nearly all actives have a fitted effect of over 60% in size
#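 ROR gamma transcriptional activity was tracked as Gal4-UAS luciferase output in stably transfected Drosophila Schneider cells, with compound added 1 hr before 700 uM copper sulfate induction and a 20 hr ambient-temperature incubation.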
# VP16 counter: counter-screen for ROR gamma inhibitors: Gal4-VP16 reporter. Drosophila S2 Gal4-VP16 UAS-luciferase, luminescence, 20 h. Potency, µM (series often up to 53.6 µM), most hits filed as inhibitors. 3.5% of 310,000 active;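 further: Gal4-VP16 expression switched on by copper sulfate through the metallothionein promoter; nearly all actives have a fitted effect of over 50% in size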
# B2AR arrestin: agonists driving beta-arrestin recruitment to human beta2-adrenergic receptor; beta-arrestin recruitment to beta2AR, cell-based reporter; P07550; 0.02% of 330,000 active; AID 492947; Potency, µM (doses to about 46.1 µM), hits mostly activators; further: nearly all actives have a fitted effect of over 65% in size
# NPSR antag: blocks cAMP signaling of the human neuropeptide S receptor | AID 1461 | Potency, µM (doses to about 38.3 µM), hits mostly inhibitors | CHO-NPSR cells, cAMP TR-FRET, antagonist mode | 1% of 220,000 active; further: nearly all actives have a fitted effect of over 50% in size
# Target sequence (Q6W5P4 whole entry, looked up): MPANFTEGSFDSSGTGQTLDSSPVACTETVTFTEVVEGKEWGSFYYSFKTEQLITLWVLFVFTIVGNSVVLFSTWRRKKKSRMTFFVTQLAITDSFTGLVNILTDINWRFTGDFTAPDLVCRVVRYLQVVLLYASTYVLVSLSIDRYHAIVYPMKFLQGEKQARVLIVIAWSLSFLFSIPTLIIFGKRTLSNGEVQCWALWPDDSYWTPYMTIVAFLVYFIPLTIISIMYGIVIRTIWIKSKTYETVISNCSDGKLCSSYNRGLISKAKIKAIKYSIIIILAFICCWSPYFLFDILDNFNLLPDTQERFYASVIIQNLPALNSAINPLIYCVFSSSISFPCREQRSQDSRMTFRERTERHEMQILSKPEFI
# A number is an active result; . = inactive; ? = inconclusive; / = no result shown; [ ] = remark or other dose. Hits are enriched below; roughly 5.7% of the tested compounds scored in any of these assays. The call rests on the fitted dose curve; in most records, active means well fitted curve in the direction sought with a large enough effect; inconclusive means small, poorly fitted or top-dose-only effect, or another doubt; inactive means no such curve, though single readings can be large; an effect the other way counts as inactive or inconclusive.
SMILES,RORgamma inh,VP16 counter,B2AR arrestin,NPSR antag
COc1cccc(CNC(=O)C2CCCN(C(=O)c3ccc(Cl)cc3)C2)c1 (stereo not given),/,/,.,/
CC(=O)c1ccc(NC(=S)NC(=O)/C=C/c2ccccc2)cc1,.,.,.,/
CCOc1ccc(NC(=O)Nc2cc(C(=O)O)ccc2N2CC3CC(C2)c2cccc(=O)n2C3)cc1 (stereo not given),?,.,.,/
Fc1cccc(F)c1/C=C/c1ccc2ccccc2n1,?,?,.,.
CCC(=O)NC(=S)Nc1ccc(NC(=O)COc2ccc(Cl)c(C)c2)cc1,.[10 µM],.,.,.
O=C(Nc1ccccc1)N1CC2(CCN(C(=O)c3ccncc3)CC2)C1,.,.,/,/
Cc1cccc(C)c1NC(=O)C1CCCN1C(=O)NCc1ccccc1 (stereo not given),.,.,.,/
O=C(Nc1ccc(Cl)c(C(=O)N2CCOCC2)c1)c1ccccc1,.,.,.,/
CCN(CC)c1ccc(NC(=S)NC(=O)C2CCC2)cc1,1.8µM,6.3µM,.,/
Cc1cccc(NC(=O)Cc2ccc(-c3ccccc3)cc2)n1,.,.,.,/
COCCn1c(=O)cnc2cnc(OC)nc21,.,.,/,/
CSc1ccccc1C(=O)NC1CCCC1,.,.,.,.
C=CCOC(=O)C1=C(C)NC(SCC(=O)Nc2nccs2)=C(C#N)C1c1ccc(Cl)cc1 (stereo not given),11µM,?,.,?
Oc1ccc(Br)cc1-c1ccn[nH]1,2.82µM,6.31µM,.,.
Cc1ccc(C)c(NC(=S)N2CCCC2)c1,?,?,.,/
Cc1ccc(NC(=O)CSc2nnc(-c3ccccc3C)o2)cc1C,14.1µM,?,.,.
CN(Cc1ccccc1)S(=O)(=O)c1ccc(NC(=S)NC(=O)C2CCCCC2)cc1,8.9µM,7.9µM,.,.
C[C@@H](CO)NC(=O)c1ccc2c3n(nc2c1)-c1ccccc1CO3,6.3µM,?,.,.
COc1cccc(/C=N/NC(=O)CSCC(=O)Nc2ccccc2)c1O,0.5µM,1.6µM,.,.
Cc1ccc(CNc2ccc3c(c2)ncn3C)cc1,.,.,.,.
COc1cc(SC)ccc1C(=O)Nc1ccc(OCC(=O)N2CCOCC2)cc1,10µM,11µM,.,/
O=C(Nc1cccc(Br)c1)c1cc2ccccc2o1,.,.,.,.
CCCCc1ccc(NC(=O)N[C@@H](C)C(=O)O)cc1,.,.,.,.
Cc1cc(C)c(NC(=O)CS(=O)CC(=O)N2CCN(c3cccc(C)c3C)CC2)c(C)c1 (stereo not given),.,.,.,/
Cc1ccc(NC(=O)C2CCN(S(=O)(=O)c3ccc4c(c3)NC(=O)C(C)S4)CC2)cc1Cl (stereo not given),?,7.1µM,.,/
SMILES,RORgamma inh,VP16 counter,B2AR arrestin,NPSR antag
CCCN(c1ccccc1F)S(=O)(=O)c1cc(-c2cc(C)no2)ccc1OC,.,.,.,/
Cn1c(=O)c(C(=O)COC(=O)c2cc(C(F)(F)F)nc3c(C(F)(F)F)cccc23)c(N)n(Cc2ccccc2)c1=O,.,.,/,/
COc1ccc(-n2nnnc2S(=O)(=O)Cc2ccc(C(=O)O)cc2)cc1,.,.,.,.
C/C(=N\Nc1nc2ccccc2[nH]1)c1ccc2c(c1)OCCO2,7.08µM,?,.,.
CC(=O)Nc1ccccc1OCc1nnc(-c2ccccc2Cl)o1,.,.,.,/
O=C(N/N=C/c1nn(-c2ccccc2)cc1-c1ccccc1)c1ccncc1,1.58µM,3.16µM,.,.
COc1ccc(NC(=S)NCc2ccco2)c(OC)c1,10µM,.,.,?
COc1cc(OC)c(/C=N/NC(=O)c2ccc(Cn3nc([N+](=O)[O-])cc3C)cc2)c(OC)c1,.,.,.,.
Cc1ccc(CNC(=S)Nc2ccc(C)c([N+](=O)[O-])c2)cc1,6.31µM,3.55µM,.,.
C=CCn1c(Cc2c[nH]c3ccccc23)n[nH]c1=S,.[10 µM],.,.,.[7.67 µM]
CCC(=O)NC(=S)Nc1ccc(NC(=O)COc2ccc(Cl)cc2Cl)cc1,11.2µM,?,.,?
CCCC[C@@H]1CNC(=S)N1CCCC,2.8µM,7.9µM,.,.
O=C(NC1=NCCS1)c1cc(-c2cccnc2)nc2ccccc12,11µM,.,.,.
CCOC(=O)c1cc(-c2ccccc2)sc1NC(=O)C(C)(C)C,.,.,.,.
O=C(O)c1cc(/C=C/c2ccc(N3CCOCC3)cc2)nc2ccccc12,6.3µM,5µM,.,.
O=C(Cc1ccccc1)N/N=C/c1cccs1,.,.,.,.
C[C@@H](NC(=O)c1nc[nH]c1C(=O)NCC(=O)OCc1ccccc1)c1ccccc1,8.9µM,?,.,/
Cn1cccc1CC(=O)NNC(=S)Nc1ccc(Cl)cc1,11µM,?,.,.
Cc1cc(-c2n[nH]c(=S)n2Cc2ccccc2)cs1,5.6µM,?,.,.
O=C(NC(=S)Nc1ccc(N2CCOCC2)cc1)c1cncc(Br)c1,5µM,8.9µM,.,.
NS(=O)(=O)c1ccc(CNC(=S)NCc2ccc(F)cc2)cc1,.,.,.,/
O=c1c(O)c(-c2cccs2)oc2ccc(Cl)cc12,11µM,?,.,.
CCN1/C(=C/C=C/c2oc3ccc(-c4ccccc4)cc3[n+]2CC)Oc2ccc(-c3ccccc3)cc21,13µM,0.35µM,.,?
Cc1scc(C(=O)N/N=C/c2ccc(Cl)s2)c1C,14µM,13µM,.,.
CC1CN(C(=S)NC(=O)c2cccc([N+](=O)[O-])c2)CC(C)O1 (stereo not given),0.5µM,1.3µM,.,.
SMILES,RORgamma inh,VP16 counter,B2AR arrestin,NPSR antag
Cc1cc(C=C2C(=O)c3ccccc3C2=O)c(C)n1-c1ccccc1,0.063µM,16µM,.,?
COC(=O)N/N=C/c1cc(N=Nc2ccccc2)ccc1O,1.1µM,?,.,.
Cc1cc(C)c(CSc2ncc(-c3ccc([N+](=O)[O-])cc3)[nH]2)c(C)c1,10µM,7.1µM,.,?
COc1ccc(CC(=O)OC(C)C(=O)Nc2c(C)n(C)n(-c3ccccc3)c2=O)cc1OC (stereo not given),/,/,.,/
c1ccc(-c2nc(-c3ccncc3)n[nH]2)nc1,5µM,13µM,.,.
NS(=O)(=O)c1ccc(CCNCc2cc(Cl)ccc2OCc2ccccc2)cc1,?,?,.,/
CC(C)[C@@]1(c2ccc(Cl)cc2)ON(c2ccccc2C(F)(F)F)C1=O,/,/,.,/
Fc1ccc(-c2c[nH]c(=S)n2Cc2ccccc2)cc1,0.63µM,1.4µM,.,.
COCCNC(=S)N(CCc1c(C)[nH]c2ccc(F)cc12)Cc1cccs1,7.94µM,?,.,.
S=c1[nH]c(-c2ccc(Cl)cc2)cs1,7.1µM,.,.,.
O=C(Nc1nc(-c2cccs2)cs1)c1cccc(S(=O)(=O)N2CCCCCC2)c1,.,?,.,10µM
COc1ccc([N+](=O)[O-])cc1/C=N/NC(=O)Cc1ccccc1,7.9µM,?,.,.
COC(=O)C1CCN(C(=O)CN2C(=O)NC3(CCC(C)CC3)C2=O)CC1 (stereo not given),/,/,.,/
Cc1ccccc1C(=O)NC(=S)Nc1ccc(N2CCOCC2)cc1,20µM,?,.,.
Cc1cc2nc(CCN(C(=S)NCC(C)C)C3CCCC3)[nH]c2cc1C,7.08µM,?,.,?
CCC(C)n1c(NC(=O)c2ccccc2)c(C#N)c2nc3ccccc3nc21 (stereo not given),10µM,?,.,.
CCC(=O)OC1(C)C(=O)C=C2C=C(CCCNC(=O)OC(C)(C)C)OC=C2C1=O (stereo not given),.,.,/,/

# High-throughput results deposited in PubChem BioAssay by National Center for Advancing Translational Sciences (NCATS).
